Molecular target: ScPex13
Test: SPOT peptide array binding signal intensity (averaged, normalized) (arbitrary units (background-subtracted, floor 0; scale differs between SH3 domains)); higher = stronger binding of the SH3 domain to the peptide
In short: (§1)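 Four yeast species supplied the SH3 domains, which were expressed as GST fusions in E. coli BL21(DE3) and purified on glutathione Sepharose. Incubation with cellulose membranes carrying synthetic 15-mer peptides, cysteines exchanged for serines, ran overnight at 4°C at 10 μg/ml in TBS-based blocking buffer. Binding signal is reported as normalized, background-subtracted spot intensity averaged over replicates, in arbitrary units not shared between domains.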

Binder	SPOT peptide array binding signal intensity
RPVPRRPSQPLNTLS	1420

Molecular target: ScRvs167
Test: as above
In short: as §1

Binder	SPOT peptide array binding signal intensity
RPVPRRPSQPLNTLS	2300

Molecular target: ScSho1
Test: as above
In short: as §1

Binder	SPOT peptide array binding signal intensity
RPVPRRPSQPLNTLS	163

Molecular target: ScSla1-D1-D2
Test: as above
In short: as §1

Binder	SPOT peptide array binding signal intensity
RPVPRRPSQPLNTLS	1000

Molecular target: ScSla1-D3
Test: as above
In short: as §1

Binder	SPOT peptide array binding signal intensity
RPVPRRPSQPLNTLS	18

Molecular target: SpAbp1-D1
Test: as above
In short: as §1

Binder	SPOT peptide array binding signal intensity
RPVPRRPSQPLNTLS	147

Molecular target: SpBbc1
Test: as above
In short: as §1

Binder	SPOT peptide array binding signal intensity
RPVPRRPSQPLNTLS	380

Molecular target: SpBzz1-D1
Test: as above
In short: as §1

Binder	SPOT peptide array binding signal intensity
RPVPRRPSQPLNTLS	466

Molecular target: SpBzz1-D2
Test: as above
In short: as §1

Binder	SPOT peptide array binding signal intensity
RPVPRRPSQPLNTLS	1.5

Molecular target: SpCyk3
Test: as above
In short: as §1

Binder	SPOT peptide array binding signal intensity
RPVPRRPSQPLNTLS	6.75

Molecular target: SpHof1
Test: as above
In short: as §1

Binder	SPOT peptide array binding signal intensity
RPVPRRPSQPLNTLS	297

Molecular target: SpHof1-2
Test: as above
In short: as §1

Binder	SPOT peptide array binding signal intensity
RPVPRRPSQPLNTLS	441

Molecular target: SpHof1-3
Test: as above
In short: as §1

Binder	SPOT peptide array binding signal intensity
RPVPRRPSQPLNTLS	278

Molecular target: SpHse1
Test: as above
In short: as §1

Binder	SPOT peptide array binding signal intensity
RPVPRRPSQPLNTLS	297

Molecular target: SpLsb1
Test: as above
In short: as §1

Binder	SPOT peptide array binding signal intensity
RPVPRRPSQPLNTLS	350

Molecular target: SpLsb4
Test: as above
In short: as §1

Binder	SPOT peptide array binding signal intensity
RPVPRRPSQPLNTLS	5510

Molecular target: SpMyo1
Test: as above
In short: as §1

Binder	SPOT peptide array binding signal intensity
RPVPRRPSQPLNTLS	37.8

Molecular target: SpNbp2
Test: as above
In short: as §1

Binder	SPOT peptide array binding signal intensity
RPVPRRPSQPLNTLS	81.5

Molecular target: SpPex13
Test: as above
In short: as §1

Binder	SPOT peptide array binding signal intensity
RPVPRRPSQPLNTLS	4.25

Molecular target: SpRvs167
Test: as above
In short: as §1

Binder	SPOT peptide array binding signal intensity
RPVPRRPSQPLNTLS	3150

Molecular target: SpSla1-D1-D2
Test: as above
In short: as §1

Binder	SPOT peptide array binding signal intensity
RPVPRRPSQPLNTLS	13

Molecular target: SpSla1-D3
Test: as above
In short: as §1

Binder	SPOT peptide array binding signal intensity
RPVPRRPSQPLNTLS	2

From the supplement of paper PMC4466140
